# From PubChem BioAssay
# Key:
# [1] = system: Human papillomavirus type 1a protein E7 (residues 44-93); assay: small molecules binding HPV E7 44-93 – biochemical, small-molecule microarray, residues 44-93, 635 nm fluorescence, primary screen (AID 1108); conditions: fluorescence 635 nm, higher = more signal;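 also: E7 fragment applied at 1 µg/mL in TBST for 1 h at 4 C; score combines spot fluorescence with its signal to noise ratio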
# [2] = hepatitis C replication reporter changes, two-sided – Huh7 cells, luciferase reporter, HCV replication inhibitor project, primary screen (AID 1109); conditions: Huh7 HCV replicon luciferase reporter, 48 h; higher = more signal;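 also: huh7 hepatoma cells harbouring a luciferase neomycin HCV replicon reporter; luciferase luminescence as measure of HCV replicon replication; test concentration not given here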
# [3] = target: Left-right determination factor 2 (Homo sapiens) (UniProt O00292); assay: small molecules binding LEFTY2 protein – biochemical, small-molecule microarray, 635 nm fluorescence scan, primary screen (AID 1110); conditions: higher = more signal
# Chain of Left-right determination factor 2 (Homo sapiens) (O00292 whole entry, looked up): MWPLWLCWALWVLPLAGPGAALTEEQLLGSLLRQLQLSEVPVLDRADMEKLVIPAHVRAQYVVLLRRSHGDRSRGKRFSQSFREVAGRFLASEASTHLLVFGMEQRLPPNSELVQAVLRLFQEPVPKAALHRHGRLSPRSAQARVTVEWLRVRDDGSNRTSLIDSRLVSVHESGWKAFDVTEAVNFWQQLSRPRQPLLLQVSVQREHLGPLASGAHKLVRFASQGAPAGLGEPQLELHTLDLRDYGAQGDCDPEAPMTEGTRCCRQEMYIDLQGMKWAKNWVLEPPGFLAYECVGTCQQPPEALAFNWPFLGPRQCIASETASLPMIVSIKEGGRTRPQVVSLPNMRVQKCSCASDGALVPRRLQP
# [4] = target: Calmodulin-1 (Homo sapiens) (UniProt P0DP23); assay: small molecules binding calmodulin-1 with EGTA – biochemical, small-molecule microarray, Cy5-labelled CALM1, profiling panel (AID 1111); conditions: Cy5-CALM1 binding fluorescence, higher = more signal;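 also: labelled calmodulin applied in Tris saline Tween buffer holding calcium plus EGTA and DTT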
# [5] = target: Calmodulin-1 (Homo sapiens) (UniProt P0DP23); assay: small molecules binding Ca-loaded calmodulin-1 – biochemical, small-molecule microarray, Cy5-labelled CALM1, plus calcium, artefact control for SMM control-protein annotation, profiling panel (AID 1112); conditions: Cy5-CALM1 binding fluorescence, higher = more signal;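 also: score merges spot fluorescence with signal to noise from triplicate slides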
# [6] = probe aWnt5a binding to arrayed compounds – biochemical, biotinylated probe, 635/667 nm fluorescence, primary screen (AID 1113); conditions: small-molecule microarray, higher = more signal;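 also: score merges 667 nm fluorescence intensity with signal-to-noise per printed feature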
# [7] = probe aShh binding to arrayed compounds – biochemical, biotinylated probe, 635/667 nm fluorescence, primary screen (AID 1114); conditions: small-molecule microarray, higher = more signal;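 also: probe is biotin-labelled aShh protein from a stem cell growth factor screen; measures binding of labelled protein to compounds printed on the slide; score merges feature fluorescence at 667 nm with signal-to-noise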
# [8] = probe aNog binding to arrayed compounds – biochemical, biotinylated probe, 635/667 nm fluorescence, primary screen (AID 1115); conditions: small-molecule microarray, higher = more signal;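 also: probe is biotinylated aNog protein used at 0.15 µg/mL for 1 h at 4 C; z-score combines 667 nm fluorescence of each spot with its signal to noise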
# [9] = target: Torsin-1A-interacting protein 1 (Homo sapiens) (UniProt Q5JTV8); assay: compound microarray binding of lysate hLAP1 – cell lysate, small-molecule microarray, COS7 lysate, 635/667 nm fluorescence, primary screen (AID 1116); conditions: 635 nm fluorescence, higher = more signal
# Chain of Torsin-1A-interacting protein 1 (Homo sapiens) (Q5JTV8 whole entry, looked up): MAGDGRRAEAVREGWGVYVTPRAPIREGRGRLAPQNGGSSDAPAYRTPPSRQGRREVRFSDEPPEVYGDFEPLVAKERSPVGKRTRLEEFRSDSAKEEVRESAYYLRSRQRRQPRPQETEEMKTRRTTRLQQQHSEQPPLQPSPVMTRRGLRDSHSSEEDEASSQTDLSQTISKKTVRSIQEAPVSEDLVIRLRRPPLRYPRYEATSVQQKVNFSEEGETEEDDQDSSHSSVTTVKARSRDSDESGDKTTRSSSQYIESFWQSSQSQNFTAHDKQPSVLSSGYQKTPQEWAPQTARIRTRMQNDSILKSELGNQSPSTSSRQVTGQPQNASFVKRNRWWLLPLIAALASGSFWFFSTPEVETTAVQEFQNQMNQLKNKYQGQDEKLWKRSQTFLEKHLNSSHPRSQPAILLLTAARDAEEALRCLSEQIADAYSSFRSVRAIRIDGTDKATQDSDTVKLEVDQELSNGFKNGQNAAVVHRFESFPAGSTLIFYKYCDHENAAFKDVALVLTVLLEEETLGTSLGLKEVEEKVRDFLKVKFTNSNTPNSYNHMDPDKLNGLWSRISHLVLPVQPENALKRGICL
# [10] = target: Alpha-bungarotoxin (Bungarus multicinctus) (UniProt P60615); assay: compounds binding labelled alpha-BTX control protein – biochemical, small-molecule microarray, Alexa647 label, 635/667 nm fluorescence, artefact control for SMM control protein annotation, profiling panel (AID 1117); conditions: alpha-BTX-A647 binding fluorescence, higher = more signal
# Chain of Alpha-bungarotoxin (Bungarus multicinctus) (P60615 whole entry, looked up): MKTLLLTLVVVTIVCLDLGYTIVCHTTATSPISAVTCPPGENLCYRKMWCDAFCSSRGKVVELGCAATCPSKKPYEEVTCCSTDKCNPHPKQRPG
Structure (SMILES),composite z-score [1],z-score [2],composite z-score [3],composite z-score [4],composite z-score [5],composite z-score [6],composite z-score [7],composite z-score [8],composite z-score [9],composite z-score [10]
CC(CO)N1C(=O)[C@@H]2C3C(=O)OCCC/C=C\[C@H]3OC23C=CCN(c2ccc4ccccc4c2)C(=O)[C@@H]13 (stereo not given in full),-0.711,0.793,-1.22,0.0827,-0.0356,-0.127,-0.273,-0.0675,1.19,0.169
CC(C)(C)OC(=O)CC[C@]1(C(=O)O)N=C(c2ccc(OCCCO)cc2)O[C@H]1c1ccccc1N=[N+]=[N-],0.148,2.27,0.101,1.84,0.465,0.38,0.699,2.34,1.41,1.42
[N-]=[N+]=NCc1ccccc1C[C@]1(C(=O)N2CCOCC2)N=C(c2ccc(OCCCO)cc2)O[C@H]1c1ccccc1N=[N+]=[N-],1.44,-2.21,0.536,1.14,0.792,0.0873,0.385,0.49,1.73,1.14
CCOC(=O)C[C@H]1[C@H](OC(=O)c2cc3ccccc3oc2=O)[C@@H](NC(=O)Cc2ccc(OC)cc2)c2cc(OCCCO)ccc2N1C(=O)c1ccccc1,0.856,-0.273,0.427,-0.13,-0.342,-0.139,0.299,1.75,0.559,0.258
CC(C)c1ccc(NN2C(C(O)C(c3ccccc3)c3ccccc3)C=CC3C(=O)N(c4ccccc4)C(=O)C32)cc1 (stereo not given),1.42,-0.276,0.219,1.27,-0.147,0.0279,0.171,1.46,0.954,1.74
CC(C)(C)OC(=O)CC[C@]1(C(=O)NCC(O)CO)COC(c2ccc(OCCCO)cc2)=N1 (stereo not given in full),1.31,-0.105,-0.455,1.5,0.834,-0.0512,0.275,0.592,1.7,1.88
CN(C)C(=O)[C@]1(Cc2ccccc2CN=[N+]=[N-])N=C(c2ccc(OCCCO)cc2)O[C@@H]1c1ccccc1CN=[N+]=[N-],1.47,-3.12,0.189,0.324,0.708,0.216,0.249,0.76,1.39,0.832
CCN(CC)c1ccc(N2CC=CC34O[C@@H]5/C=C\CCC(C)OC(=O)C5[C@H]3C(=O)N(C(CO)C(C)C)[C@@H]4C2=O)cc1 (stereo not given in full),-0.0747,-0.668,-0.896,-0.55,-0.866,-0.062,0.214,-0.287,-0.251,0.174
COCCOC(=O)N1C(=O)[C@@]2(c3cc(C#Cc4ccc(OC)cc4)ccc31)[C@H](c1ccc(O)cc1)N1[C@H](c3ccccc3)[C@H](c3ccccc3)OC(=O)[C@H]1[C@@H]2C(=O)NC[C@H](O)c1ccccc1,1.44,-2.2,0.598,1.18,-0.209,0.0809,0.692,-0.467,0.681,1.54
COC(=O)C=C(CC(O)c1cccc(Cl)c1)OC (stereo not given),-0.734,-0.923,-0.17,1.27,1.01,0.23,0.506,1.93,1.99,1.51
COc1ccc([Si](C)(C)[C@H]2[C@H](CCO)O[C@@]3(C(=O)N(Cc4ccc(N5C(=O)COc6ccccc65)cc4)c4ccccc43)[C@@H]2C)cc1,0.49,-4.92,-1.45,0.471,0.601,-0.147,-0.153,0.201,-0.373,0.11
C=C(COC)/C(=C/C[C@@H](OC(C)=O)c1ccc(CO)o1)c1cnc2ccccc2c1,1.31,-0.638,1.07,0.0708,-0.6,-0.0425,-0.0146,0.256,2.19,2.76
C=CC[C@]1(C(=O)N2CCCCC2)N=C(c2ccc(OCCCO)cc2)O[C@H]1c1ccccc1,0.254,-1.98,0.32,0.0382,-0.0541,0.15,-0.155,2.28,1.55,0.741
